Source: PubChem
The list is not random: actives were taken first. Their share in the collection is about 2.7%.
12-LOX inh – inhibitors of human 12S-lipoxygenase ALOX12; P18054; actives 1.1% (n = 580,000); purified 12hLO, xylenol orange hydroperoxide absorbance; AID 1671190; Potency, µM (highest dose often 108 µM), without a hit: top-dose activity change, negative = inhibition, usual class: inhibitors; note: potency is the fitted concentration of half-maximal effect; % is set by controls: 0 for no effect and ±100 for the full control effect
Target sequence (P18054 whole entry, looked up): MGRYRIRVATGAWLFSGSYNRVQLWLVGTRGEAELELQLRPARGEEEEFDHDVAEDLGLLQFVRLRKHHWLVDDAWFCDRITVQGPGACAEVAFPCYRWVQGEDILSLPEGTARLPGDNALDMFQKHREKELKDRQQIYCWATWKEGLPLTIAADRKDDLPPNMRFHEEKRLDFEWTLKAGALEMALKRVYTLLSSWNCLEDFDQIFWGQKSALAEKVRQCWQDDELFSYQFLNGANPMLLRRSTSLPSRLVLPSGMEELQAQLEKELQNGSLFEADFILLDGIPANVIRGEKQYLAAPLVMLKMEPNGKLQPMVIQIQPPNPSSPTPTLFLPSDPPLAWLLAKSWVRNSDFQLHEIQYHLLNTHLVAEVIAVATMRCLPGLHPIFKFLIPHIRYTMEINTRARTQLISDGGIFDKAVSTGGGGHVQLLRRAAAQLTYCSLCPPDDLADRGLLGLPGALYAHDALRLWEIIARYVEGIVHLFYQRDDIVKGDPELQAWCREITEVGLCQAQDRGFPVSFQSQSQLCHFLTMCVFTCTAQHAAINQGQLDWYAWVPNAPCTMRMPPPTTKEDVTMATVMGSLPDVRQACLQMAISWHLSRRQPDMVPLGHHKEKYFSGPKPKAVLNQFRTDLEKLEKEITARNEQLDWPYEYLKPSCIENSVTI
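Purified human 12hLO at 150 nM in 25 mM Hepes, 0.01% Triton X-100, pH 7.0, preincubated 15 min at room temperature with compound. Reaction started with 40 uM arachidonic acid, 30 min at room temperature. Hydroperoxide measured by Fe-xylenol orange, 573/405 nm absorbance ratio.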
A549 tox – A549 cytotoxicity, counter-screen for Nrf2 inhibitors; A549 ARE-Fluc cells, CellTiter-Fluor viability, 18-24 h; Potency, µM (doses to about 46 µM), for inactives: at the top dose activity change, negative = cytotoxicity, hits mostly inhibitors; actives 0.16% (n = 390,000); AID 504648; note: potency is the fitted concentration of half-maximal effect; % is set by controls: 0 for no effect and ±100 for the full control effect
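A549 ARE-Fluc cells in 5% FBS OPTI-MEM, 5000 cells/well, rested 2 h then exposed to compounds in concentration-response for 18-24 h at 37 °C. Viability by CellTiter-Fluor fluorescence (Ex 405/Em 525) after 30 min; luciferase luminescence (BugLite, 15 min, RT) read afterwards.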
IDH1 R132H inh – blocks human mutant IDH1 R132H enzyme | O75874 | IDH1-R132H enzyme, NADPH consumption, diaphorase/resazurin fluorescence | Potency, µM (doses to about 76.6 µM), for inactives: at the top dose activity change, negative = inhibition, usual class: inhibitors | actives 0.093% (n = 390,000) | AID 602179; note: potency is the fitted concentration of half-maximal effect; % is set by controls: 0 for no effect and ±100 for the full control effect; nearly all actives have a fitted effect of over 65% in size
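IDH1-R132H (0.5 ug/mL) preincubated 30 min with compound, then NADPH (0.016 mM) and alpha-KG (2 mM) added; 80 min at RT, pH 7.5. Remaining NADPH coupled via diaphorase/resazurin to fluorescence (540/590 nm); concentration-response curves normalized to no-enzyme control.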
Nrf2 ARE act – activates Nrf2 signaling | AREc32 ARE-luciferase reporter (MCF7-derived line), luminescence, 24 h | Potency, µM (top dose mostly 46.1 µM), for the others: at the highest dose activation, actives largely listed as activators | actives 0.31% (n = 410,000); note: potency is the fitted concentration of half-maximal effect; % of control where 0% means no effect; nearly all actives have a fitted effect of over 65% in size
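Steps: seed AREc32_Fluc cells (1000/well, 5% FBS OPTI-MEM); incubate overnight at 37 deg C; add 23 nL compound; incubate 24 hr; add Steady-Glo; hold 30 min RT; read luminescence.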
LDHA block – inhibitors of human lactate dehydrogenase A; purified LDHA, NADH/diaphorase-resazurin fluorescence; stronger effect = lower value; activity change, % (values are at about 110 or 230 µM); actives 0.15% (n = 480,000); in the data active = activity change below about -30%; inconclusive = mostly about -25% to -30%;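 note: plate controls were DMSO wells for no effect and wells without enzyme for full effect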
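Remaining NADH was detected by diaphorase (0.133 mg/mL) converting 37 µM resazurin to fluorescent resorufin, read at 0 and 20 minutes. The preceding 5-minute room-temperature reaction used 2 nM LDHA, 0.2 mM sodium pyruvate and 0.06 mM NADH at pH 7.4.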
Nrf2 block – Nrf2 pathway inhibition | A549 ARE-Fluc reporter, luciferase luminescence, 18-24 h | Potency, µM (titrated, usually from 46 µM), for the others: at the highest dose activity change, negative = inhibition, hits mostly inhibitors | actives 2.1% (n = 360,000) | AID 504444; note: potency is the fitted concentration of half-maximal effect; % is set by controls: 0 for no effect and ±100 for the full control effect; nearly all actives have a fitted effect of over 60% in size
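Concentration-response testing used A549 ARE_Fluc cells at 5000 cells/well. Following an 18-24 h compound incubation, viability was read by fluorescence (Ex 405/Em 525) and luciferase output by luminescence.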
* hit, by the source's call; [ ] = dose if it differs, or a comment. Unless noted, calls come from the whole dose curve; as a rule, active = well fitted curve in the direction sought with a large enough effect; inconclusive = small, poorly fitted or top-dose-only effect, or another doubt; inactive = no such curve, though single readings can be large; an effect the other way counts as inactive or inconclusive.

Screening COc1c(O)ccc(/C=N\NC(=O)c2ccc3c(c2)OCO3)c1[N+](=O)[O-] returned 12-LOX inh 16.3%, A549 tox -0.9%, IDH1 R132H inh -2.6%, Nrf2 ARE act -0.4%, LDHA block 1.5 and Nrf2 block 11.6µM*.
`O=C(Nc1ccc(F)cc1)C1C(c2ccccc2)C1(Cl)Cl` (centres undefined) gave 12-LOX inh 7.08µM*, A549 tox 10.3%, IDH1 R132H inh 7.4%, Nrf2 ARE act 1.8%, LDHA block -11.2 and Nrf2 block inconclusive.
Screening O=C(C[n+]1ccccc1Cl)c1ccc(I)cc1 returned LDHA block -1.5.
`O=C1CC(=C(c2ccccc2)c2ccccc2)C(=O)N1CCCCN1CCN(c2ccccc2)CC1` gave 12-LOX inh 39.8µM*, A549 tox inconclusive, IDH1 R132H inh 5.6%, Nrf2 ARE act 5.5%, LDHA block 4.5 and Nrf2 block -1.6%.
Cc1cccc(C)c1NC(=S)NC(C)CCc1ccccc1 (centres undefined) was read as 12-LOX inh 39.8µM*, A549 tox 4.5%, IDH1 R132H inh 2.4%, Nrf2 ARE act -0.2%, LDHA block -1.8 and Nrf2 block -5.0%.
For COCCN1C(=O)CO[C@H]2CN(c3ncccn3)C[C@H]21 the results were 12-LOX inh 50.1µM*.
For CCCc1nnc(NC(=O)c2c(O)c3cccc4c3n(c2=O)CC4)s1 the results were A549 tox -16.7%, IDH1 R132H inh -11.0%, Nrf2 ARE act 0.0%, LDHA block -4.4 and Nrf2 block -20.9%.
Screening O=C(CCC1CCCO1)NC1CCCC1 (centres undefined) returned 12-LOX inh 4.5% and LDHA block -1.0.
`O=C(c1ccc2c(c1)OCO2)N(Cc1ccco1)C1(C(=O)NC2CCCC2)CCCCC1` gave 12-LOX inh -17.6% and LDHA block -1.5.
CCCCCCC1C2=C(CC(C)(C)CC2=O)OC2=C1C(=O)CC(C)(C)C2 was read as 12-LOX inh inconclusive and LDHA block 2.0.
`CCN1CCN(c2ccc(NC(=O)c3ccc(Br)o3)cc2)CC1` gave 12-LOX inh 18.9%, A549 tox 2.5%, IDH1 R132H inh -5.4%, Nrf2 ARE act -0.3%, LDHA block 1.1 and Nrf2 block 5.1%.
Cc1cccc(Nc2nc(N)c([N+](=O)[O-])c(N3CCCC(C)C3)n2)c1 (centres undefined) was read as 12-LOX inh -37.5%, A549 tox -18.2%, IDH1 R132H inh inconclusive, Nrf2 ARE act 4.0%, LDHA block 0.8 and Nrf2 block 16.4µM*.
For Cc1ccc(N/N=C/c2ccc(Cl)c(Cl)c2)cc1 the results were 12-LOX inh 15.8µM* and LDHA block 11.7.
For CCOC(=O)C1=C(CN(CC)Cc2ccccc2)NC(=O)NC1c1ccc(OC(C)C)cc1 (centres undefined) the results were 12-LOX inh -1.4%, A549 tox inconclusive, IDH1 R132H inh -1.1%, Nrf2 ARE act 0.3%, LDHA block 2.3 and Nrf2 block 18.4µM*.
For Cc1ccc2c(CN3CCCCCC3)cc(=O)oc2c1 the results were 12-LOX inh inconclusive and LDHA block 0.0.
Screening O=C(N/N=C/c1ccccc1)c1ccc2c(c1)OCO2 returned 12-LOX inh 9.7%, A549 tox -2.4%, IDH1 R132H inh 0.1%, Nrf2 ARE act -0.7%, LDHA block -2.0 and Nrf2 block 0.7%.
`O=C(Nc1ccc2oc(-c3cccnc3)nc2c1)c1ccc(-c2ccccc2OC(F)(F)F)o1` gave 12-LOX inh -11.5%, A549 tox -2.0%, IDH1 R132H inh -8.3%, Nrf2 ARE act 5.2%, LDHA block 0.6 and Nrf2 block 0.651µM*.
Screening CN(Cc1ccccc1)C(=O)c1cccc(NC(=O)Cc2ccc(NC(=O)C3CCCN(C(=O)CCc4ccccc4)C3)cc2)c1 (centres undefined) returned 12-LOX inh 0.0%, A549 tox -1.6%, IDH1 R132H inh -8.0%[38.3 µM], Nrf2 ARE act 6.2%, LDHA block -0.5 and Nrf2 block inconclusive.
For N#C/C(=C\c1ccccc1)c1ccccn1 the results were 12-LOX inh -22.6%, A549 tox 5.3%, IDH1 R132H inh 6.2%, Nrf2 ARE act inconclusive, LDHA block -4.9 and Nrf2 block 28.1%.
CCc1ccc(CN(Cc2ccco2)C(=O)c2cc(-c3ccc(C)c(F)c3)on2)cc1 was read as 12-LOX inh 1.1%, A549 tox -3.1%, Nrf2 ARE act -0.2%, LDHA block -3.4 and Nrf2 block 16.4µM*.
For CCN1C(=O)/C(=C2/C=Cc3ccccc3N2CC)SC1=S the results were 12-LOX inh inconclusive, A549 tox inconclusive, IDH1 R132H inh 1.3%, Nrf2 ARE act inconclusive, LDHA block 0.7 and Nrf2 block 6.1%.
CCc1ccc(-c2nnn(CCC#N)n2)cc1 was read as 12-LOX inh -6.3%, A549 tox -10.7%, IDH1 R132H inh 15.9%, Nrf2 ARE act 1.5%, LDHA block -1.0 and Nrf2 block inconclusive.
`COc1ccc(CN(C)C(=O)c2ccc(OCC(=O)Nc3cccc(C(F)(F)F)c3)c(OC)c2)c(OC)c1` gave 12-LOX inh inconclusive, A549 tox -21.2%, IDH1 R132H inh -0.1%, Nrf2 ARE act 4.4%, LDHA block 4.4 and Nrf2 block 16.4µM*.
`CCNC(=O)C/C(C)=N/NC(=O)C(C)C` gave 12-LOX inh inconclusive and LDHA block -1.5.
Screening C=C=Cn1c(C2CC(=O)N(c3ccc(C)c(C)c3)C2)nc2ccccc21 (centres undefined) returned 12-LOX inh -12.6% and LDHA block 3.3.
CCC(Oc1ccc(F)cc1)C(=O)Nc1nc(-c2ccc(F)cc2)ns1 (centres undefined) was read as 12-LOX inh -11.9%, A549 tox inconclusive, IDH1 R132H inh -11.7%, Nrf2 ARE act -0.9%, LDHA block -0.4 and Nrf2 block 16.4µM*.
Screening CCN(Cc1ccccc1)c1ccccc1 returned 12-LOX inh 11.7%, A549 tox -5.5%, IDH1 R132H inh 27.4%, Nrf2 ARE act 0.2%, LDHA block -1.6 and Nrf2 block 2.9%.
`Clc1ccc(Cn2c(-c3cccnc3Cl)nc3ccccc32)c(Cl)c1` gave 12-LOX inh 0.0%, A549 tox inconclusive, IDH1 R132H inh 2.8%, Nrf2 ARE act 2.3%, LDHA block -2.4 and Nrf2 block 18.4µM*.
